# Reference: PubChem BioAssay (NCATS)
# Where “and” joins values, the source holds several entries; their conditions need not be identical. Identical values can stand only once. Inconclusive results are not listed. Entries that show only a call come without a potency. The source holds several records for some structures; these can differ, active in one and inactive in another. Calls of active or inactive are those of the source. Calls follow the shape of the dose curve; as a rule, active = well fitted curve in the direction sought with a large enough effect; inconclusive = small, poorly fitted or top-dose-only effect, or another doubt; inactive = no such curve, though single readings can be large; an effect the other way counts as inactive or inconclusive.
# What was measured:
# MKL-2 = experiment: qHTS assay to identify novel small-molecules to repurpose for Merkel cell carcinoma treatment (AID 1296009); details: MCC and control cell lines, CellTiter-Glo viability, 72 h; series mostly up to 46 µM; also: nearly all actives have a fitted effect of over 60% in size
# In short: (§1)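 After compound transfer in DMSO, plates were kept 72 hr at 37 degree celsius. Luminescent ATP signal from CellTiter-Glo served as viability measure, normalized against DMSO and no-cell controls.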
# Es-2 = experiment: Primary qHTS to identify gynecologic anti-cancer compounds using libraries of approved drugs and bioactive compounds (AID 1345084); details: Gynecologic cancer cell panel viability, ATPlite luminescence, 48 h; series mostly up to 57.5 µM; also: nearly all actives have a fitted effect of over 55% in size
# In short: (§2)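 ATP-based viability (ATPlite), 1,000 cells/well, 16 h pre-incubation, 48 h compound at 37 C, 5% CO2, 15 min RT before read.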
# HeLa = experiment: as above; details: Gynecologic cancer cell panel viability, ATPlite luminescence, 48 h; series mostly up to 57.5 µM
# In short: as §2
# UISO = experiment: qHTS assay to identify novel small-molecules to repurpose for Merkel cell carcinoma treatment (AID 1296009); details: MCC and control cell lines, CellTiter-Glo viability, 72 h; series mostly up to 46 µM; also: nearly all actives have a fitted effect of over 60% in size
# In short: as §1
# WaGa = experiment: as above; details: MCC and control cell lines, CellTiter-Glo viability, 72 h; series mostly up to 46 µM
# In short: as §1
# C33A = experiment: Primary qHTS to identify gynecologic anti-cancer compounds using libraries of approved drugs and bioactive compounds (AID 1345084); details: Gynecologic cancer cell panel viability, ATPlite luminescence, 48 h; series mostly up to 57.5 µM; also: nearly all actives have a fitted effect of over 55% in size
# In short: as §2
# CAOV3 = experiment: as above; details: Gynecologic cancer cell panel viability, ATPlite luminescence, 48 h; series mostly up to 57.5 µM
# In short: as §2
# CASKI = experiment: as above; details: Gynecologic cancer cell panel viability, ATPlite luminescence, 48 h; series mostly up to 57.5 µM
# In short: as §2
# Hek293T = experiment: as above; details: Gynecologic cancer cell panel viability, ATPlite luminescence, 48 h, control line for the selectivity index; series mostly up to 57.5 µM
# In short: as §2
# NIH3T3 = experiment: qHTS assay to identify novel small-molecules to repurpose for Merkel cell carcinoma treatment (AID 1296009); details: MCC and control cell lines, CellTiter-Glo viability, 72 h; at 44.8 µM (top of the series) unless noted; also: nearly all actives have a fitted effect of over 60% in size
# In short: as §1
# Potency is read from the fitted curve at half-maximal effect.
SMILES,Potency (MKL-2),Potency (Es-2),Potency (HeLa),Potency (UISO),Potency (WaGa),Potency (C33A),Potency (CAOV3),Potency (CASKI),Potency (Hek293T),outcome (NIH3T3)
COC(=O)Nc1nc2ccc(Sc3ccccc3)cc2[nH]1,3.32 µM (active),2.82 µM (active),2.24 µM (active),–,–,–,–,–,–,–
CCCCS(=N)(=O)CCC(N)C(=O)O (stereo unspecified),–,–,–,inactive,inactive,–,–,–,–,–
CC(C)OC(=O)OCOP(=O)(CO[C@H](C)Cn1cnc2c(N)ncnc21)OCOC(=O)OC(C)C,inactive,inactive,inactive,–,inactive,inactive,inactive,inactive,inactive,–
Nc1nc(F)nc2c1ncn2[C@@H]1O[C@H](CO)[C@@H](O)[C@@H]1O,–,–,inactive,13.3 µM (active) and 935 nM (active),10.6 µM (active) and 935 nM (active),–,inactive,inactive,inactive,–
O=C(O)c1ccc(-n2nc(-c3ccccc3O)nc2-c2ccccc2O)cc1,–,–,inactive,–,16.8 µM (active),–,inactive,inactive,–,–
CCCCCCNC(=O)n1cc(F)c(=O)[nH]c1=O,inactive,–,inactive,–,–,inactive,inactive,inactive,inactive,–
CCCc1nc(C)c2c(=O)[nH]c(-c3cc(S(=O)(=O)N4CCN(CC)CC4)ccc3OCC)nn12,–,inactive,inactive,–,–,inactive,inactive,inactive,inactive,–
CCOC(=O)[C@H](CCc1ccccc1)N[C@H]1CCc2ccccc2N(CC(=O)O)C1=O,–,inactive,inactive,inactive,inactive,–,–,inactive,inactive,–
CCc1c2c(nc3ccc(OC(=O)N4CCC(N5CCCCC5)CC4)cc13)-c1cc3c(c(=O)n1C2)COC(=O)[C@]3(O)CC,944 nM (active) and 296 nM (active),14.1 µM (active),inactive,0.833 µM (active),422 nM (active) and 662 nM (active),–,–,–,inactive,–
O[C@@H](CNC[C@H](O)[C@H]1CCc2cc(F)ccc2O1)[C@@H]1CCc2cc(F)ccc2O1,26.4 µM (active),–,inactive,23.7 µM (active),inactive,–,–,–,inactive,–
CCCCOc1ccc(CC(=O)NO)cc1,–,–,inactive,16.8 µM (active),–,–,inactive,inactive,inactive,–
Cc1ncc([N+](=O)[O-])n1CCO,–,inactive,inactive,–,–,inactive,inactive,inactive,inactive,–
CNC(=O)c1cc(Oc2ccc(NC(=O)Nc3ccc(Cl)c(C(F)(F)F)c3)cc2)ccn1,–,inactive,–,–,23.7 µM (active),–,inactive,inactive,–,–
Oc1c(Cl)cc(Cl)c2cccnc12,3.76 µM (active),20 µM (active),inactive,13.3 µM (active),11.9 µM (active),–,–,inactive,–,–
Cc1ccc(S(=O)(=O)N[C@@H](Cc2ccccc2)C(=O)CCl)cc1,–,–,–,–,–,–,–,–,–,inactive
CC[C@H](C)C(=O)O[C@H]1C[C@@H](C)C=C2C=C[C@H](C)[C@H](CC[C@@H]3C[C@@H](O)CC(=O)O3)[C@H]21,–,inactive,–,9.44 µM (active) and 20.9 µM (active),inactive,inactive,inactive,inactive,inactive,–
N=C(N)c1ccc(OCCCCCOc2ccc(C(=N)N)cc2)cc1,–,inactive,inactive,–,–,–,inactive,inactive,–,–
CCOC(=O)c1ccc(C#Cc2ccc3c(c2)C(C)(C)CCS3)nc1,–,inactive,inactive,inactive,inactive,inactive,inactive,inactive,inactive,inactive
CCCCc1oc2ccc(NS(C)(=O)=O)cc2c1C(=O)c1ccc(OCCCN(CCCC)CCCC)cc1,13.2 µM (active) and 4.73 µM (active),–,inactive,–,–,–,–,–,–,–
Nc1nc(=S)c2[nH]cnc2[nH]1,7.5 µM (active),7.08 µM (active),1.41 µM (active),1.33 µM (active),3.35 µM (active) and 10.5 µM (active),–,–,3.55 µM (active),–,–
NNC(=O)c1ccncc1,–,inactive,inactive,inactive,inactive,inactive,inactive,inactive,inactive,–
CC1(C)[C@H](C(=O)O)N2C(=O)C[C@H]2S1(=O)=O,–,inactive,inactive,–,–,inactive,inactive,inactive,inactive,–
CC(=O)Oc1ccccc1C(=O)Nc1ncc([N+](=O)[O-])s1,–,–,–,–,inactive and 16.8 µM (active),inactive,inactive,inactive,–,inactive [at 92 µM]
Cc1onc(-c2ccccc2Cl)c1C(=O)N[C@@H]1C(=O)N2[C@@H]1SC(C)(C)[C@@H]2C(=O)O,–,inactive,inactive,–,–,inactive,inactive,inactive,inactive,–
COC(=O)Nc1nc2ccc(C(=O)c3ccccc3)cc2[nH]1,–,2.82 µM (active),1 µM (active),4.18 µM (active),–,–,inactive,–,–,–
